Holding throughout (assay): NCI-60 one-dose screen, 48 h (100 = growth as untreated, 0 = no growth, -100 = all killed)
Holding throughout (conditions): 10 µM unless noted

In test [1] the test system is T-47D breast.
In test [2] the test system is BT-549 breast.
In test [3] the test system is MDA-MB-435 melanoma.
The subject of test [4] is SW-620 colon.
The subject of test [5] is MCF7 breast.
The subject of test [6] is HCT-116 colon.
The subject of test [7] is HCC-2998 colon.
For test [8], the system named is KM12 colon.

The panel holds about 83,000 compounds, 20% with a hit somewhere; the sample as a whole holds those more often.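 Growth was measured after 48 h exposure to one concentration of compound in 96-well plates. Values under 10 count as active.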 Unmarked numbers belong to inactive results. Active and inactive are the calls of the source.

Consider `CCOC(=O)N[C@H]1CCc2cc(OC)c(OC)c(OC)c2-c2ccc(SC)c(=O)cc21`, for which the growth is 47.7% in test [1]; -9.25% (active) in test [2]; -17.1% (active) in test [3]; 17.4% in test [4]; 13.5% in test [5]; 2.61% (active) in test [6]. Further, the growth was 12.2% in test [7] and 2.56% (active) in test [8].
As for `Cc1cccc(C)c1NC(=S)/N=C\c1c(O)[nH]c(=O)[nH]c1=O`, the growth in test [1] was 104%; in test [2] it was 93.9%; in test [3], 107%; in test [4], 105%; in test [5], 93.6%; in test [6], 106%. For the same compound, in test [8], the growth was 103%.
With `O=c1nc(Nc2cccc(Cl)c2)oc2cc(Cl)oc(=O)c12`, the growth was 61.6% in test [1]; 91.2% in test [2]; 85.8% in test [3]; 74.1% in test [4]; 53.8% in test [5]; 55.1% in test [6]. For the same compound, the growth is 96.2% in test [7] and 81.7% in test [8].
As to `CC(=O)c1cc(O)ccc1O`, the growth in test [1] is 108%; in test [2] it was 90.9%; in test [3], 108%; in test [4], 114%; in test [5], 101%; in test [6], 103%. The growth in test [8] was 116%.
In the case of `CC(=O)NNC(=S)N/C=C/c1c(C)ccc([N+](=O)[O-])c1[N+](=O)[O-]`, the growth in test [1] was 110%; in test [2] it was 99.9%; in test [3] it was 100%; in test [4], 110%; in test [5], 96.2%; in test [6], 89.9%. In addition, the growth in test [7] is 107%; in test [8] it was 97.2%.
Turning to `CC(=O)C1C(=O)C(=O)N(c2cccc([N+](=O)[O-])c2)C1=O` (stereo not drawn), the growth in test [1] is 101%; in test [2], 109%; in test [3], 104%; in test [4], 111%; in test [5], 94.3%; in test [6], 109%. Further, the results for the growth in test [7] and in test [8] were 85.9% and 112%, respectively.
Regarding `CCOC(=O)c1cc(C)[nH]c(=O)c1C#N`, the growth is 107% in test [1]; 92.9% in test [2]; 86% in test [3]; 107% in test [4]; 104% in test [5]; 99.9% in test [6]. Further, the growth in test [8] is 103%.
For the compound `CNc1ccccc1C(=O)N/N=C/C=C/c1ccccc1`, the growth in test [1] is 29.5%; in test [2], 47.3%; in test [3], -43.1% (active); in test [4], 20.2%; in test [5] it was 12.2%; in test [6] it was 21.6%. The growth in test [8] is 22.2%.
For `CN(C(=S)S(=O)(=O)C12CC3CC(CC(C3)C1)C2)c1ccccc1`, the growth is 87.1% in test [1]; 123% in test [2]; 98.8% in test [3]; 69.7% in test [4]; 99.4% in test [5]; 93.5% in test [6]. The growth in test [7] is 104%; in test [8], 109%.
With `Cc1ccnc(Nc2nc3ccccc3[nH]2)n1`, the growth in test [1] was 86.5%; in test [2], 112%; in test [3] it was 107%; in test [4] it was 99.3%; in test [5] it was 98.8%; in test [6], 103%. The growth in test [8] is 118%.
In the case of `Oc1ccc(N=Cc2ccc(OCc3ccccc3)cc2)cc1`, the growth is 103% in test [1]; 84.6% in test [2]; 88.4% in test [3]; 96.1% in test [4]; 99.1% in test [5]; 106% in test [6]. Moreover, the growth in test [8] was 92.8%.
As for `O=C(NCCc1ccccc1)/C(=C\c1ccc(Cl)cc1Cl)NC(=O)c1ccccc1`, the growth in test [1] is 98.1%; in test [2], 104%; in test [3], 96.6%; in test [4] it was 95.7%; in test [5] it was 91.9%; in test [6] it was 99.7%. The growth in test [8] was 93.4%.
In the case of `O=C(O)C1CCCN1C(=O)OCc1ccccc1` (stereo not drawn), the growth was 102% in test [1]; 85.8% in test [2]; 102% in test [3]; 111% in test [4]; 90% in test [5]; 107% in test [6]. In addition, the growth in test [8] is 113%.
`Cc1ccc(S(=O)(=O)NC(=O)NCCSSCCNC(=O)NS(=O)(=O)c2ccc(C)cc2)cc1`: the growth was 105% in test [1]; 125% in test [2]; 101% in test [3]; 98.3% in test [4]; 103% in test [5]; 113% in test [6]. In test [8], the growth was 113%.
Consider `Cc1cccnc1NC1OC(=O)c2ccccc21` (stereo not drawn), for which the growth in test [1] is 94.2%; in test [2], 97.6%; in test [3], 103%; in test [4], 106%; in test [5] it was 102%; in test [6], 90.8%. In addition, the growth in test [8] was 105%.
Consider `COc1c(CNC(=O)CCl)cc2[nH]c(C)cc2c1CNC(=O)CCl`, for which the growth in test [1] is 59.2%; in test [2] it was 58.9%; in test [3], 50.4%; in test [4], 55.1%; in test [5] it was 36%; in test [6], 41.7%. Moreover, the growth in test [8] is 59.2%.
As to `CCOc1ccc(C(=O)O)cc1`, the growth in test [1] is 100%; in test [2], 96.7%; in test [3], 104%; in test [4], 99.7%; in test [5], 94%; in test [6], 99%. Besides, the growth was 104% in test [7] and 112% in test [8].
Consider `C#CCSc1nnnn1-c1ccccc1`, for which the growth in test [1] is 39.6%; in test [2], 76.8%; in test [3], 85.3%; in test [4], 53.2%; in test [5], 69.3%; in test [6], 71.6%. The growth is 104% in test [7] and 77.6% in test [8].

For the origin of these results see PubChem BioAssay (NCI).
